Results taken from PubChem BioAssay (NCATS).
Several values for one entry are separate records, joined by “and”; a condition that tells them apart may be missing. Equal entries are not always repeated. Records with an inconclusive call do not appear. A structure can be active in one record and inactive in another. Activity calls are given as the source filed them. Calls follow the shape of the dose curve; as a rule, active = well fitted curve in the direction sought with a large enough effect; inconclusive = small, poorly fitted or top-dose-only effect, or another doubt; inactive = no such curve, though single readings can be large; an effect the other way counts as inactive or inconclusive.

Experiments:
[1] = molecular target: Beta-2 adrenergic receptor (Homo sapiens) (UniProt P07550); assay: qHTS validation assay of beta-arrestin-biased ligands of beta2-adrenergic receptor (AID 485366); details: cell-based beta-arrestin recruitment to ADRB2, qHTS; series mostly up to 46.1 µM
Outline: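 Compound series up to 46 microM applied to beta2-AR/beta-arrestin Tango cells, 18 hr, 37 degrees C, 5% CO2. Read-out: tTA-driven luciferase luminescence, converted to %Activity; concentration-response curves assigned curve classes.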

[2] = molecular target: ATP-dependent 6-phosphofructokinase (Trypanosoma brucei brucei) (UniProt O15648); assay: qHTS Validation Assay to Find Inhibitors of T. brucei phosphofructokinase (AID 485368); details: T. brucei PFK enzyme assay, qHTS 7-point titration; series mostly up to 57.5 µM
Outline: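 qHTS format, up to 57 uM. PFK 1.25 nM; F6P 0.5 mM; ATP 0.1 mM; 5 mM MgCl2, 0.01% Tween20, 0.1% BSA; 0.1 M TEA pH 8.0; 45 min RT; ADP-Glo readout; no-enzyme control = full inhibition.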

[3] = Quantitative high throughput screen for delayed death inhibitors of the malarial parasite plastid, 96 hour incubation (AID 488745); details: Plasmodium falciparum growth; series mostly up to 28.7 µM; also: nearly all actives have a fitted effect of over 70% in size; also: potency is read from the fitted curve at half-maximal effect
Outline: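 Two-generation (96 h) exposure of luciferase-reporter P. falciparum in erythrocytes, 2% hematocrit, 0.1% parasitemia final, 37 C, 5% CO2, RPMI 1640 with 0.5% Albumax. Growth inhibition scored by reduced luminescence.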

[4] = Quantitative high throughput screen for delayed death inhibitors of the malarial parasite plastid, 48 hour incubation (AID 488752); details: Plasmodium falciparum growth; series mostly up to 28.7 µM; also: nearly all actives have a fitted effect of over 65% in size; also: potency is read from the fitted curve at half-maximal effect
Outline: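 Cultures: infected erythrocytes at final 2% hematocrit and 0.1% parasitemia in Albumax-supplemented RPMI. Parasites express integrated firefly luciferase. Incubation with compound lasts 48 h before luminescent detection of remaining reporter activity.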

[5] = molecular target: Thioredoxin reductase 1, cytoplasmic (Rattus norvegicus) (UniProt O89049); assay: qHTS Assay for Substrates of Mammalian Selenoprotein Thioredoxin Reductase 1 (TrxR1) (AID 488772); details: purified TrxR1, NADPH consumption substrate assay; series mostly up to 57.1 µM;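 also: a drop in NADPH fluorescence below the no-compound background marks a TrxR1 substrate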
Outline: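 In this dual-purpose format, potential substrates are identified from the first fluorescence read after selenite addition, not from the 8-minute delta. Rat enzyme is preincubated with NADPH and then with compound at ~22 deg C.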

[6] = molecular target: Thioredoxin reductase 1, cytoplasmic (Rattus norvegicus) (UniProt O89049); assay: qHTS Assay for Inhibitors of Mammalian Selenoprotein Thioredoxin Reductase 1 (TrxR1) (AID 488773); details: purified TrxR1 enzyme activity; Potency: inhibition; series mostly up to 57.1 µM; also: nearly all actives have a fitted effect of over 40% in size; also: potency is read from the fitted curve at half-maximal effect
Outline: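 Inhibition is scored from the loss of NADPH fluorescence between first and last reads of an 8-min kinetic run. Selenite (400 uM) was the substrate, added after 15 min compound preincubation at room temperature.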

[7] = molecular target: Flap endonuclease 1 (Homo sapiens) (UniProt P39748); assay: qHTS Validation Assay for the Inhibitors of Human Flap endonuclease 1 (FEN1) (AID 488816); details: FEN1 nuclease activity, fluorogenic DNA substrate; series mostly up to 57.1 µM; also: potency is read from the fitted curve at half-maximal effect
Outline: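 Steps: add FEN1 (10 nM reagent) or buffer only; pin compounds; hold 15 min at room temperature; start with substrate, 50 nM final; read at 0 and 15 min; correct, normalize and fit a four-parameter Hill curve.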

[8] = molecular target: M-phase phosphoprotein 8 (Homo sapiens) (UniProt Q99549); assay: qHTS Validation Assay for Inhibitors for MPP8 Chromodomain Interactions with Methylated Histone Tails (AID 488949); details: AlphaScreen MPP8 binding to H3K9me3 peptide; series mostly up to 57.1 µM; also: nearly all actives have a fitted effect of over 55% in size; also: potency is read from the fitted curve at half-maximal effect
Outline: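 MPP8 (50 nM) was pre-bound to 50 nM biotinylated H3(1-18)K9me3 peptide in PBS pH 7.4 with 0.01% Tween-20. Compounds were then added for 30 min at room temperature, and complex disruption was read by AlphaScreen with streptavidin donor and nickel-chelate acceptor beads.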

[9] = molecular target: Methanococcus maripaludis chaperonin (MmCpn) (UniProt Q6LX38); assay: High-Throughput Screening for Modulators of Cytosolic Chaperonin Activity: MmCpn Primary Screen (AID 488978); details: Purified MmCpn ATPase activity, ADP HTRF detection, 10 min; series mostly up to 76.9 µM;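 also: 50 nM MmCpn enzyme hydrolysing 30 µM ATP at 37 °C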
Outline: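 MmCpn at 50 nM final was preincubated 5 min at RT with compound. ATP was then added at 30 uM final for 10 min at 37 C. ADP formed was detected by Transcreener HTRF (665/590 nm).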

[10] = molecular target: Chromobox protein homolog 1 (Homo sapiens) (UniProt P83916); assay: qHTS Validation Assay for Inhibitors of HP1-beta Chromodomain Interactions with Methylated Histone Tails (AID 488953); details: HP1-beta chromodomain / methylated histone peptide binding assay; series mostly up to 114 µM;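 also: loss of AlphaScreen luminescence from HP1-beta binding biotinylated H3K9me3 peptide; nearly all actives have a fitted effect of over 50% in size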
Outline: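 Compounds pinned into a preassembled complex of HP1-beta and trimethyl-K9 histone H3(1-18) biotin peptide (50 nM each; PBS pH 7.4, 0.01% Tween-20). After 30 min, bead-based AlphaScreen detection followed.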

Measured: Potency

Thioredoxin reductase 1, cytoplasmic (Rattus norvegicus), sequence (O89049 whole entry, looked up): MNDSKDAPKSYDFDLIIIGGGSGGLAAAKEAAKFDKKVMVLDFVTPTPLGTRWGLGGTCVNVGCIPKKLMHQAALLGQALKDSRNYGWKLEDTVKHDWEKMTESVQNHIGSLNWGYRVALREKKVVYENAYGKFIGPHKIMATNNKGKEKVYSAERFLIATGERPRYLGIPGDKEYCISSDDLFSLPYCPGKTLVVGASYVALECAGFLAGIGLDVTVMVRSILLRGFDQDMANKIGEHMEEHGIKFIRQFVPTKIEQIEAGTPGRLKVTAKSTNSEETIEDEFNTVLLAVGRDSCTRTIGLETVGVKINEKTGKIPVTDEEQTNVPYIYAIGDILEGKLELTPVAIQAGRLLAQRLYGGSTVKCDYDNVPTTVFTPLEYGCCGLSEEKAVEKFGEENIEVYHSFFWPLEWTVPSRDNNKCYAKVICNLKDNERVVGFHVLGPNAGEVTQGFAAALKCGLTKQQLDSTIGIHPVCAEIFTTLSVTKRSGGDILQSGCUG
M-phase phosphoprotein 8 (Homo sapiens), sequence (Q99549 whole entry, looked up): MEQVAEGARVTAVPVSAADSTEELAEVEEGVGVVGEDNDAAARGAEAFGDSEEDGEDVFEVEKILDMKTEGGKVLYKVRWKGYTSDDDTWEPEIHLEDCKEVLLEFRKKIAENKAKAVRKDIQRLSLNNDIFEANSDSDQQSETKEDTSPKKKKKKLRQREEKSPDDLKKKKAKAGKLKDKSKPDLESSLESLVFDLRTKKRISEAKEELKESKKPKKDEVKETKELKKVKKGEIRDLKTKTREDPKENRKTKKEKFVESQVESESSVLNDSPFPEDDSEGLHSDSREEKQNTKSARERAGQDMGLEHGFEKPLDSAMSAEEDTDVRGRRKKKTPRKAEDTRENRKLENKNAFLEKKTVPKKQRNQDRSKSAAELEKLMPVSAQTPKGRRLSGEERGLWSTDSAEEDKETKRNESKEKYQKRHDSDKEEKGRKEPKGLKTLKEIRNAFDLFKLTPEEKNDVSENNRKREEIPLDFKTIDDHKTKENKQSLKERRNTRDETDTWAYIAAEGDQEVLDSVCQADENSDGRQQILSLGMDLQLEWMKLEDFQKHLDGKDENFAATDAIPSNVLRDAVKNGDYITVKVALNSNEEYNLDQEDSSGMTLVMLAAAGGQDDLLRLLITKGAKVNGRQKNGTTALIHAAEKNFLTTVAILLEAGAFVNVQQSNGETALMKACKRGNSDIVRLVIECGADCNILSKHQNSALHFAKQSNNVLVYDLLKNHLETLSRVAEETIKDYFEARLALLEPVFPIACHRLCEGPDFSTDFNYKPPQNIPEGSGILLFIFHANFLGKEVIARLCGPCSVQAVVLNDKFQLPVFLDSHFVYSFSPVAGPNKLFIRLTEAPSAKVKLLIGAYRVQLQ
Beta-2 adrenergic receptor (Homo sapiens), sequence (P07550 whole entry, looked up): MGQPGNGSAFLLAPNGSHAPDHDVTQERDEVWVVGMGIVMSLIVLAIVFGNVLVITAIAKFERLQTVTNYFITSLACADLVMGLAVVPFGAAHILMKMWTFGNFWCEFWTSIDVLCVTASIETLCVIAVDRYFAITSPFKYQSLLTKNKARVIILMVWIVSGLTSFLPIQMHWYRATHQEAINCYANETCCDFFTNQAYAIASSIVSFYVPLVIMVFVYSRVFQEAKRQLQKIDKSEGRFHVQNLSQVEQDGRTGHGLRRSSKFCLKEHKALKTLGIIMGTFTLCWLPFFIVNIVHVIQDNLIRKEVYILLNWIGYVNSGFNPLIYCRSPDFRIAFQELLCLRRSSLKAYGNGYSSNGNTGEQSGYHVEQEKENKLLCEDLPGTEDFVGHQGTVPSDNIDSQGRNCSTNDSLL
Flap endonuclease 1 (Homo sapiens), sequence (P39748 whole entry, looked up): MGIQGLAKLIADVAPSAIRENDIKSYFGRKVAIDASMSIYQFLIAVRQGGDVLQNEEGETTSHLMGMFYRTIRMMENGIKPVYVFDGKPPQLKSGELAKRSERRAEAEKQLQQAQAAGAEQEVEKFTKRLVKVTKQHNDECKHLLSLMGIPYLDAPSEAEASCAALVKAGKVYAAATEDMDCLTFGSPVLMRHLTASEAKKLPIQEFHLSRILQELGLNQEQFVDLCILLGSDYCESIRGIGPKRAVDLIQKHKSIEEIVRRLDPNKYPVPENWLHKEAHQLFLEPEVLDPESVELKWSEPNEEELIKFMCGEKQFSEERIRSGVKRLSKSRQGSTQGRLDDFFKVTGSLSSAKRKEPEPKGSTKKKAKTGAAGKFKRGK
ATP-dependent 6-phosphofructokinase (Trypanosoma brucei brucei), sequence (O15648 whole entry, looked up): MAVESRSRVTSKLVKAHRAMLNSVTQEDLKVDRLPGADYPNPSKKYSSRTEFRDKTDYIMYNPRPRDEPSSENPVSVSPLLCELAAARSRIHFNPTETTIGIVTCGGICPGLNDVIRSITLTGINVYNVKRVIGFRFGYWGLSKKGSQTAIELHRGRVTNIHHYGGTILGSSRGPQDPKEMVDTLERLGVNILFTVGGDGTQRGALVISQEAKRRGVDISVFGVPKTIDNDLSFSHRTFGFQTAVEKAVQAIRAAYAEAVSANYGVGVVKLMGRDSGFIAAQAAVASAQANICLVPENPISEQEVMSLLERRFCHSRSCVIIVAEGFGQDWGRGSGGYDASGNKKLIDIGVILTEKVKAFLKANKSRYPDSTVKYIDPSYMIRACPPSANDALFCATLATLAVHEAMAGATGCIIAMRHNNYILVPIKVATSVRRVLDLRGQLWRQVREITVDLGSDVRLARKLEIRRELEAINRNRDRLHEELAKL
Methanococcus maripaludis chaperonin (MmCpn), sequence (Q6LX38 1-543): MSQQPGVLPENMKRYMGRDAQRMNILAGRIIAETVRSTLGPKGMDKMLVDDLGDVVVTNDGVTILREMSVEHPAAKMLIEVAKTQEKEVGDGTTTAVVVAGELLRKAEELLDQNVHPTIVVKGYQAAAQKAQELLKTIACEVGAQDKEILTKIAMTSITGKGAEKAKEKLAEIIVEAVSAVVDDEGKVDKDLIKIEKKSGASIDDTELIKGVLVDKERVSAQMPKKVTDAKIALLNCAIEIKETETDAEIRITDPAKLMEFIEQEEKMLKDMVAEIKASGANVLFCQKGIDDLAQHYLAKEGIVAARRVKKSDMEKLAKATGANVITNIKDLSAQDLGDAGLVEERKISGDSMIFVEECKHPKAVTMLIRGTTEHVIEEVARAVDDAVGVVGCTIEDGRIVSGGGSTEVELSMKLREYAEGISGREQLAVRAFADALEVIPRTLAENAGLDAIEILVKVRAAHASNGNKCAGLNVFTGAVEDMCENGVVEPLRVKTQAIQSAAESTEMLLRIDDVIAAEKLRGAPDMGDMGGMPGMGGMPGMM
Chromobox protein homolog 1 (Homo sapiens), sequence (P83916 whole entry, looked up): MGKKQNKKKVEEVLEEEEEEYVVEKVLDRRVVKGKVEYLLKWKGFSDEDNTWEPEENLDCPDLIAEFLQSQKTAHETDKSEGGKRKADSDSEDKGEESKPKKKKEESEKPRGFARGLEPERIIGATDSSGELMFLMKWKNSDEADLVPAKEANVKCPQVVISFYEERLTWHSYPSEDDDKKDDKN

O=c1[nH]cnc2[nH]ncc12
not listed: [10]
inactive: all other assays above

Cn1cnc([N+](=O)[O-])c1Sc1ncnc2nc[nH]c12
active: [6] 15000 nM
not listed: [4]
inactive: all other assays above

C[C@]12CCC(=O)C=C1CC[C@@H]1[C@@H]2[C@@H](O)C[C@@]2(C)[C@H]1CC[C@]2(O)C(=O)CO
not listed: [3] | [4] | [10]
inactive: all other assays above

OC(CN1CCC(Cc2ccc(F)cc2)CC1)c1ccc(Cl)cc1 (stereo unspecified)
active: [3] 2940 nM | [4] 3290 nM
not listed: [10]
inactive: all other assays above

CCN(CC)CCCC(C)Nc1ccnc2cc(Cl)ccc12 (stereo unspecified)
active: [3] 262 nM | [4] 165 nM
not listed: [10]
inactive: all other assays above

Nc1nc2c(ncn2COCCO)c(=O)[nH]1
not listed: [5] | [7] | [10]
inactive: all other assays above

OC(CCN1CCCCC1)(c1ccccc1)C1CC2C=CC1C2 (stereo unspecified)
not listed: [3] | [4] | [10]
inactive: all other assays above

CN1CCN(CCCN2c3ccccc3Sc3ccc(C(F)(F)F)cc32)CC1
active: [4] 9280 nM | [8] 20 µM
not listed: [3] | [10]
inactive: all other assays above

Cc1ccc(N(CC2=NCCN2)c2cccc(O)c2)cc1
not listed: [10]
inactive: all other assays above

CC(=O)Oc1ccccc1C(=O)O
not listed: [10]
inactive: all other assays above

Cc1oncc1C(=O)Nc1ccc(C(F)(F)F)cc1
not listed: [3] | [4] | [10]
inactive: all other assays above

CCn1cc(C(=O)O)c(=O)c2cc(F)c(N3CCNC(C)C3)c(F)c21 (stereo unspecified)
not listed: [3] | [10]
inactive: all other assays above

CCOC(=O)C1=C[C@]2(CC)CCCN3CCc4c(n1c1ccccc41)[C@@H]32
not listed: [3] | [4] | [10]
inactive: all other assays above

Clc1cccc(Cl)c1NC1=NCCN1
not listed: [10]
inactive: all other assays above

CNC[C@H](O)c1cccc(O)c1
not listed: [10]
inactive: all other assays above

O=NN(CCCl)C(=O)NCCCl
not listed: [10]
inactive: all other assays above

CCCC(CCC)C(=O)O
not listed: [10]
inactive: all other assays above

Nc1ncnc2nc(-c3ccc(N4CCOCC4)nc3)cc(-c3cccc(Br)c3)c12
inactive: [1] | [2] | [5] | [8] | [9]

Cc1ccccc1C(OCCN(C)C)c1ccccc1 (stereo unspecified)
not listed: [10]
inactive: all other assays above

O=C1CCC(N2C(=O)c3ccccc3C2=O)C(=O)N1 (stereo unspecified)
not listed: [10]
inactive: all other assays above

Nc1nc2ccc(OC(F)(F)F)cc2s1
not listed: [3] | [4] | [10]
inactive: all other assays above

NC(=O)c1cnccn1
not listed: [10]
inactive: all other assays above

C1COC(NC(C2CC2)C2CC2)=N1
not listed: [3] | [10]
inactive: all other assays above

Nc1ccc(S(=O)(=O)Nc2ccnn2-c2ccccc2)cc1
not listed: [10]
inactive: all other assays above

NCCCC(N)(C(=O)O)C(F)F (stereo unspecified)
not listed: [10]
inactive: all other assays above

CC(C[N+](C)(C)C)OC(N)=O (stereo unspecified)
not listed: [10]
inactive: all other assays above

Cc1[nH]c(=O)c(C#N)cc1-c1ccc2nccn2c1
not listed: [2] | [10]
inactive: all other assays above

NC(N)=NC(=O)c1nc(Cl)c(N)nc1N
inactive: [1] | [2] | [6] | [8] | [9]

N[C@@H]1CONC1=O
not listed: [2] | [10]
inactive: all other assays above

Cc1cc2c(C(C)C)c(O)c(O)c(C=O)c2c(O)c1-c1c(C)cc2c(C(C)C)c(O)c(O)c(C=O)c2c1O
inactive: [1] | [9]

O=C(Nc1nc2ccccc2n1CCN1CCOCC1)c1cccc([N+](=O)[O-])c1
inactive: [1] | [5] | [6] | [7] | [8] | [9]

CC(C)C[C@H](NC(=O)[C@@H](O)[C@H](N)Cc1ccccc1)C(=O)O
active: [3] 370 nM | [4] 1040 nM
inactive: [5] | [6] | [7] | [8] | [9]

CC(C)NCC(O)COc1ccc(COCCOC(C)C)cc1 (stereo unspecified)
not listed: [1] | [10]
inactive: all other assays above

Cc1[nH]c(=O)c(C#N)cc1-c1ccncc1
not listed: [2] | [10]
inactive: all other assays above

CC(C)(C)NCC(O)c1ccc(O)c(CO)c1 (stereo unspecified)
not listed: [1] | [7] | [10]
inactive: all other assays above

Oc1ccc(C2CNCCc3c2cc(O)c(O)c3Cl)cc1 (stereo unspecified)
inactive: [1] | [5] | [8] | [9]

CCCCNc1cc(C(=O)O)cc(S(N)(=O)=O)c1Oc1ccccc1
not listed: [2] | [10]
inactive: all other assays above

NC[C@H](O)c1ccc(O)c(O)c1
active: [7] 2120 nM
not listed: [2] | [6] | [10]
inactive: all other assays above

O=c1n(CCCN2CCN(c3cccc(Cl)c3)CC2)nc2ccccn12
not listed: [2] | [10]
inactive: all other assays above

c1ccc([C@H]2CN3CCSC3=N2)cc1
not listed: [2] | [10]
inactive: all other assays above

NS(=O)(=O)c1cc2c(cc1Cl)NC=NS2(=O)=O
not listed: [2] | [10]
inactive: all other assays above

NCCc1ccc(O)c(O)c1
active: [7] 844 nM
inactive and 1.06 µM (active): [8]
not listed: [2]
inactive: all other assays above

Cc1cn[nH]c1
not listed: [2] | [10]
inactive: all other assays above

CCOC(=O)N1CCC(=C2c3ccc(Cl)cc3CCc3cccnc32)CC1
inactive: [1] | [5] | [6] | [7] | [8] | [9]

CCC(C)N(C)C(=O)c1cc2ccccc2c(-c2ccccc2Cl)n1 (stereo unspecified)
inactive: [1] | [5] | [6] | [7] | [8] | [9]

N=c1nc(N2CCCCC2)cc(N)n1O
not listed: [2] | [10]
inactive: all other assays above

O=C1CCc2cc(OCCCCc3nnnn3C3CCCCC3)ccc2N1
not listed: [2] | [10]
inactive: all other assays above

CC(C)(Sc1ccc(CCN(CCCCC2CCCCC2)C(=O)NC2CCCCC2)cc1)C(=O)O
56.2 µM (active) and inactive: [8]
not listed: [2] | [10]
inactive: all other assays above

NNCCc1ccccc1
not listed: [2] | [10]
inactive: all other assays above

O=C(O)COCCN1CCN(C(c2ccccc2)c2ccc(Cl)cc2)CC1 (stereo unspecified)
inactive: [1] | [5] | [6] | [7] | [8] | [9]

Cc1cccc(-c2[nH]c(C(C)(C)C)nc2-c2ccc3nccnc3c2)n1
inactive: [1] | [5] | [6] | [7] | [8] | [9]

Cc1cnc(NC(=O)C2=C(O)c3ccccc3S(=O)(=O)N2C)s1
inactive: [1] | [3] | [4] | [5] | [8] | [9]
